# Measured values from the supplement of paper PMC8371130.
# Where a name gives a salt, the structure may show the parent alone.
# Tested on: HL-1
# Assay: relative cell viability (CellTiter-Glo) vs DMSO control (% of DMSO control); higher = more viable cells
# Summary of the method: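 In 384-well plates, 1000 HL-1 mouse atrial cardiomyocytes per well were plated with compounds at 40, 200, 1000 or 5000 nM in 0.01% DMSO. Hypoxia at 1% O2 for 48 h began one day later and was followed by 24 h of reoxygenation, with parallel plates held in normoxia. CellTiter-Glo luminescence gave cell viability relative to vehicle-treated control cells.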
# [1] = oxygen condition: hypoxia 48 h (1% O2) + reoxygenation 24 h, 40 nM
# [2] = oxygen condition: hypoxia 48 h (1% O2) + reoxygenation 24 h, 200 nM
# [3] = oxygen condition: hypoxia 48 h (1% O2) + reoxygenation 24 h, 1000 nM
# [4] = oxygen condition: hypoxia 48 h (1% O2) + reoxygenation 24 h, 5000 nM
# [5] = oxygen condition: normoxia 72 h, 40 nM
# [6] = oxygen condition: normoxia 72 h, 200 nM
# [7] = oxygen condition: normoxia 72 h, 1000 nM
# [8] = oxygen condition: normoxia 72 h, 5000 nM
SMILES,relative cell viability [1],relative cell viability [2],relative cell viability [3],relative cell viability [4],relative cell viability [5],relative cell viability [6],relative cell viability [7],relative cell viability [8]
CN1CCN(C2=Nc3ccccc3Oc3ccc(Cl)cc32)CC1 [Loxapine Succinate],100,103,105,116,103,111,102,125
COc1ccc(CNc2nc(N3CCC[C@H]3CO)ncc2C(=O)NCc2ncccn2)cc1Cl [Avanafil],91.6,99.7,97.5,103,101,102,97.1,107
Clc1ccc(COC(Cn2ccnc2)c2ccc(Cl)cc2Cl)cc1 (configuration not stated) [Econazole nitrate],102,104,106,108,110,105,102,105
CN1CCC[C@H]1c1cccnc1 [Nicotine Ditartrate],97.5,99.9,106,113,104,104,103,109
CC(C)n1c(/C=C/C(O)CC(O)CC(=O)O)c(-c2ccc(F)cc2)c2ccccc21 (configuration not stated) [Fluvastatin sodium],88.9,57.3,17.3,3.7,101,83.5,28.6,4.76
CNC(=O)CN(CCN(CCN(CC(=O)[O-])CC(=O)NC)CC(=O)[O-])CC(=O)[O-].[Gd+3] [Gadodiamide],98,104,98.5,106,103,98.8,107,112
C[C@H](CCC(=O)O)[C@H]1CC[C@H]2[C@@H]3CC[C@@H]4C[C@H](O)CC[C@]4(C)[C@H]3CC[C@]12C [Lithocholic acid],108,108,108,113,102,113,105,108
Fc1ccc(C(c2ccc(F)cc2)N2CCN(C/C=C/c3ccccc3)CC2)cc1 [Flunarizine 2HCl],93.6,100,98.7,117,107,99.7,109,114
CCOC(=O)[C@H](CCc1ccccc1)N[C@H]1CCCN2CCC[C@@H](C(=O)O)N2C1=O [Cilazapril monohydrate],97.6,97.3,94.1,113,105,106,98.7,115
O=C(c1ccccc1)c1ccc2n1CCC2C(=O)O (configuration not stated) [Ketorolac],104,105,104,109,102,98.3,103,111
Cc1ncc(C[n+]2csc(CCO)c2C)c(N)n1 [Thiamine HCl],101,107,102,112,99.4,104,106,117
COC(=O)[C@@H]1CC2=CC(=O)CC[C@]2(C)[C@@]23O[C@@H]2C[C@@]2(C)[C@@H](CC[C@@]24CCC(=O)O4)[C@H]13 [Eplerenone],102,103,101,103,107,107,108,104
CC1CC(OC(=O)C(O)c2ccccc2)CC(C)(C)C1 (configuration not stated) [Cyclandelate],104,106,106,118,103,108,110,115
C#CCN[C@@H]1CCc2ccccc21 [Rasagiline mesylate],94.8,96.7,98.2,102,93.3,92.9,99.4,108
Cc1cnc(C(=O)O)c[n+]1[O-] [Acipimox],105,104,109,116,101,104,107,108
Cc1cc(N)c2ccccc2[n+]1CCCCCCCCCC[n+]1c(C)cc(N)c2ccccc21 [Dequalinium chloride],101,104,101,112,93.3,107,97.3,101
NC(=O)c1cccnc1 [Nicotinamide],95.4,97.2,98.5,104,96.7,103,95.5,102
CCC(=O)NCC[C@@H]1CCc2ccc3c(c21)CCO3 [Ramelteon],104,116,110,111,105,108,118,107
OCCN(CCO)c1nc(N2CCCCC2)c2nc(N(CCO)CCO)nc(N3CCCCC3)c2n1 [Dipyridamole],102,107,93.7,108,108,98.7,98,113
Nc1ccn([C@@H]2O[C@H](CO)[C@@H](O)C2(F)F)c(=O)n1 [Gemcitabine],3.81,3.59,4.33,3.65,3.56,3.5,3.75,3.7

SMILES,relative cell viability [1],relative cell viability [2],relative cell viability [3],relative cell viability [4],relative cell viability [5],relative cell viability [6],relative cell viability [7],relative cell viability [8]
COc1cc(C(=O)NC2CCCNC2)cc(OC)c1OC (configuration not stated) [Troxipide],103,109,106,110,109,110,116,113
Nc1nc(=O)c2c([nH]1)NCC(CNc1ccc(C(=O)N[C@@H](CCC(=O)O)C(=O)O)cc1)N2C=O (some centres not stated) [Leucovorin Calcium],106,111,110,104,98,101,102,95.3
C=C1c2cccc(O)c2C(=O)C2=C(O)[C@]3(O)C(=O)C(C(N)=O)=C(O)[C@@H](N(C)C)[C@@H]3[C@@H](O)[C@H]12 [Methacycline hydrochloride],98.1,99.7,107,109,102,105,103,99.7
CN(CCOc1ccc(CC2SC(=O)NC2=O)cc1)c1ccccn1 (configuration not stated) [Rosiglitazone],104,104,98.3,104,99.2,105,98.4,104
C=C1CC[C@H](O)C/C1=C/C=C1\CCC[C@]2(C)[C@@H]([C@H](C)CCCC(C)C)CC[C@@H]12 [Vitamin D3],104,89.6,54.7,109,94.8,70.8,66.2,116
CC(=O)OCC(=O)NCCCOc1cccc(CN2CCCCC2)c1 [Roxatidine acetate HCl],105,104,99.8,114,110,102,107,108
Cc1ccccc1C(=O)Nc1ccc(C(=O)N2CCCC(O)c3cc(Cl)ccc32)c(C)c1 (configuration not stated) [Tolvaptan],97.3,104,104,110,96.7,104,106,108
CCc1c2c(nc3ccc(OC(=O)N4CCC(N5CCCCC5)CC4)cc13)-c1cc3c(c(=O)n1C2)COC(=O)[C@]3(O)CC [Irinotecan HCl Trihydrate],89,95.6,64.6,40.2,99,83.5,62.5,40.2
C#C[C@]1(O)CC[C@H]2[C@@H]3CCC4=CC(=O)CC[C@@H]4[C@H]3CC[C@@]21CC [Levonorgestrel],110,115,104,112,107,104,111,111
C[C@]12CC[C@H](O)CC1=CC[C@@H]1[C@@H]2CC[C@]2(C)C(c3cccnc3)=CC[C@@H]12 [Abiraterone],74.6,72.2,86.7,116,61.2,67.9,78.7,112
COc1cc2nc(N(C)CCCNC(=O)C3CCCO3)nc(N)c2cc1OC (configuration not stated) [Alfuzosin hydrochloride],103,106,99.9,106,103,107,114,112
Oc1ncnc2[nH]ncc12 [Allopurinol],114,108,106,109,105,103,106,110
Clc1ccc(COC(Cn2ccnc2)c2ccc(Cl)cc2Cl)c(Cl)c1 (configuration not stated) [Miconazole],96.8,99.4,98.3,104,101,101,101,106
CN(C)CC/C=C1/c2ccccc2Sc2ccc(Cl)cc21 [Chlorprothixene],105,112,102,115,108,107,118,118
CC(=O)[C@H]1CC[C@H]2[C@@H]3CCC4=CC(=O)CC[C@]4(C)[C@H]3CC[C@]12C [Progesterone],109,105,103,116,111,111,111,116
CN(C)C(=N)NC(=N)N [Metformin hydrochloride],98.4,104,105,109,105,96.6,104,109
NC(=O)N1c2ccccc2C=Cc2ccccc21 [Carbamazepine],97.1,103,105,106,103,103,95.1,109
COC(=O)C1=C(C)NC(C)=C(C(=O)OC2CCCN(Cc3ccccc3)C2)C1c1cccc([N+](=O)[O-])c1 (configuration not stated) [Benidipine hydrochloride],104,113,109,25,114,109,102,24
CCOC(=O)OC(C)OC1=C(C(=O)Nc2ccccn2)N(C)S(=O)(=O)c2ccccc21 (configuration not stated) [Ampiroxicam],110,102,104,121,101,101,102,120
